Holding throughout (parameters): scale not given: direction of the effect not stated beside the values
Experiment [1] concerns the target Protein translocase subunit SecA (Escherichia coli (strain K12)) (UniProt P10408). In words: Assay to Identify E. coli SecA ATPase Inhibitors. Format: functional. Conditions: 30 µM.
In experiment [2] the target is T1, Ubiquitin-activating enzyme e1, putative (Leishmania donovani (strain BPK282A1)) (UniProt E9BSI1).
T1 sequence (whole entry): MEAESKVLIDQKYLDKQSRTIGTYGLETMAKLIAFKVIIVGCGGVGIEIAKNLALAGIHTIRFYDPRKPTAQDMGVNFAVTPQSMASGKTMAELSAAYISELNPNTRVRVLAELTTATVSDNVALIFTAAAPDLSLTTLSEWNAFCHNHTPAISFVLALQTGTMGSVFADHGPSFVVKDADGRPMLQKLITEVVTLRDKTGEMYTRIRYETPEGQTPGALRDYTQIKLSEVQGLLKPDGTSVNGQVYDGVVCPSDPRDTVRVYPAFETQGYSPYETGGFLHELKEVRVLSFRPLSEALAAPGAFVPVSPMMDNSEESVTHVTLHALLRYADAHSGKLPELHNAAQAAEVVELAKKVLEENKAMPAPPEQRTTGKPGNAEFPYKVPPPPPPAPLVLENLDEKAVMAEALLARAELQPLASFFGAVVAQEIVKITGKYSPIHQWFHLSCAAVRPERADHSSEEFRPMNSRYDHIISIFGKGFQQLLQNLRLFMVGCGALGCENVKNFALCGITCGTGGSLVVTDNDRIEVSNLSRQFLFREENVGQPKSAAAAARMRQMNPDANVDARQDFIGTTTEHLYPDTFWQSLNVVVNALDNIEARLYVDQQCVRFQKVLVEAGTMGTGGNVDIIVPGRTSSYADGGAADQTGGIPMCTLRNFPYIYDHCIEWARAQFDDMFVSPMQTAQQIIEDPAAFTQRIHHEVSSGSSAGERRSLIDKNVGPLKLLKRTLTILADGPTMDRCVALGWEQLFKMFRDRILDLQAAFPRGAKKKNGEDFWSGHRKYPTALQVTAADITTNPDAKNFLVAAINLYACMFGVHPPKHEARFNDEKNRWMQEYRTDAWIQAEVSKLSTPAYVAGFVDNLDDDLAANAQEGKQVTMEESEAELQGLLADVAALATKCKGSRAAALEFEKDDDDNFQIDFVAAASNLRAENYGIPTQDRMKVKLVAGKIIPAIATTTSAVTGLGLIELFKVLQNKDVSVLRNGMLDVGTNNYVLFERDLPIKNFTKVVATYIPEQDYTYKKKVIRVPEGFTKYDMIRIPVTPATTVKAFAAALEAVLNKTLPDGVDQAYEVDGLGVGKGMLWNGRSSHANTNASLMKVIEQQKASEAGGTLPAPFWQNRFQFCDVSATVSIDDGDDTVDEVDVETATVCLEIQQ
The experiment can be described thus: Leishmania donovani Ubiquitin Activating Enzyme (LdE1). Format: functional. Conditions: 30 µM.

Experiment [3] deals with AMP-activated protein kinase, AMPK (Homo sapiens) (UniProt P54646+O43741+P54619+Q9UGJ0+Q9Y478+Q13131+Q9UGI9). In words: AMP-dependent Kinase enzyme assay. An in vitro enzyme assay that detects ADP turnover that is directly proportional to AMPK activity. This uses naive AMPK that is activated during the assay with MK-8722. The class given is functional. Conditions: 30 µM.

Experiment [4] has as its target Sialic acid-binding Ig-like lectin 9 (Homo sapiens) (UniProt Q9Y336). In words: Hs-Siglec9 ALPHAscreen SOP 20170721. Conditions: 10 µM.
Experiment [5] has as its system Trypanosoma cruzi. In words: Trypanosoma cruzi phosphomannomutase and mannose-1-phosphate guanylyltransferase assay. Format: functional. Conditions: 10 µM.
In experiment [6] the target is T2, Arginase-2, mitochondrial (Homo sapiens) (UniProt P78540).
T2 sequence (whole entry): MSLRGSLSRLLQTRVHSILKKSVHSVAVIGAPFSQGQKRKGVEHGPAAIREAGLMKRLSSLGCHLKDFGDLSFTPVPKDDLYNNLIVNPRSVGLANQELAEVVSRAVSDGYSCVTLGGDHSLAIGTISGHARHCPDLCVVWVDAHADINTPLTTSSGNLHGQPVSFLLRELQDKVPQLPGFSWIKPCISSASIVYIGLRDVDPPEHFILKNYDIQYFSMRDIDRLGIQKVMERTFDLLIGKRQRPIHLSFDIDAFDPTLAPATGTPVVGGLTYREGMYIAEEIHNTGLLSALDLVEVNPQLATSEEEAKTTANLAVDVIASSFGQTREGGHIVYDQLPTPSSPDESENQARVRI
The experiment can be described thus: in vitro enzyme assay to detect the production of urea directly proportional to the activity of Arginase II. Note: in the data most compounds retested in dose-response had high values. The class given is functional. Conditions: 33.3 µM.

Experiment [7] has as its target T3, Proteasome subunit beta (Trypanosoma cruzi) (UniProt O96673).
T3 sequence (whole entry): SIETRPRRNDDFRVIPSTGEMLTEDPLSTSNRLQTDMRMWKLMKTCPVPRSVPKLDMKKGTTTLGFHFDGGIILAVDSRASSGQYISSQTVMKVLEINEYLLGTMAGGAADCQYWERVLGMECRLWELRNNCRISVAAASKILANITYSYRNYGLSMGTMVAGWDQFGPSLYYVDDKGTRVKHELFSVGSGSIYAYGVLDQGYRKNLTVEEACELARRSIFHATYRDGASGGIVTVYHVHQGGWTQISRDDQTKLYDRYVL
The experiment can be described thus: Trypanosoma cruzi proteasome chymotrypsin-like activity (TcProtChymo) assay. Note: in the data most compounds retested in dose-response had high values. The class given is functional. Conditions: 9.37 µM.

Experiment [8] is filed under the species Homo sapiens. The experiment can be described thus: To identify inhibition of the IFN signalling (Jak-Stat) pathway via expression of an eGFP reporter gene under the control of an IFN-stimulated response element (ISRE) containing MxA promoter. Format: functional. Conditions: 30 µM.
The target in experiment [9] is T4, Tyrosyl-tRNA synthetase, putative (Trypanosoma cruzi (strain CL Brener)) (UniProt Q4DSP6).
T4 sequence (whole entry): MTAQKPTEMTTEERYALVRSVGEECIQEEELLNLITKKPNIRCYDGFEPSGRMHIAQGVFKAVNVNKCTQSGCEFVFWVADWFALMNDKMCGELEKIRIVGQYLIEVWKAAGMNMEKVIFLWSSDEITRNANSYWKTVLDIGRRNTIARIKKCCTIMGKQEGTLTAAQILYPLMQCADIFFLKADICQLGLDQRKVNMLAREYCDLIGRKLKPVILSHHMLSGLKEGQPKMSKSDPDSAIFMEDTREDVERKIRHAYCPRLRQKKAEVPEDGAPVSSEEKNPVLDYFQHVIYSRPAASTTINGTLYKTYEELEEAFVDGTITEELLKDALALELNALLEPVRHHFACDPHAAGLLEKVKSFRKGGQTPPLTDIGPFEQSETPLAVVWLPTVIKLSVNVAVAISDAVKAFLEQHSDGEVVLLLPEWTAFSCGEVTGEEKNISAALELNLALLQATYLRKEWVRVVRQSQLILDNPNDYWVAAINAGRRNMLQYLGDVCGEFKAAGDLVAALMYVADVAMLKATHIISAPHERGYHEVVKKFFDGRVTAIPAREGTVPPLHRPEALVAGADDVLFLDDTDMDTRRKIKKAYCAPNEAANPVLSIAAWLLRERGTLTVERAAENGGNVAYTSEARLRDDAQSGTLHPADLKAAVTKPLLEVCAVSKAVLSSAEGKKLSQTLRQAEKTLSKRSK
In words: Trypanosoma cruzi tyrosyl tRNA synthetase (TcYRS) _High Tyrosine SOP. Note: in the data most compounds retested in dose-response had high values. The class given is functional. Conditions: 30 µM.

The target in experiment [10] is T4, Tyrosyl-tRNA synthetase, putative (Trypanosoma cruzi (strain CL Brener)). The experiment can be described thus: Trypanosoma cruzi tyrosyl tRNA synthetase (TcYRS) SOP. Format: functional. Conditions: 30 µM.
In experiment [11] the target is Chromo domain-containing protein 1 (Saccharomyces cerevisiae (strain ATCC 204508 / S288c) (Baker's yeast)) (UniProt P32657). The experiment can be described thus: ScCHD-1 Enzyme Inhibition Assay. Note: in the data most compounds retested in dose-response had high values. Conditions: 30 µM. Format: functional.

Percent Effect data for nine molecules are collected here from ChEMBL document CHEMBL3988442, “University of Dundee, Small-Polar-MMV Screening Library” (2021).

Structures are written as SMILES. For part of these data: Entries with a potency or affinity are not part of this list.

Sialic acid-binding Ig-like lectin 9 (Homo sapiens), sequence (Q9Y336 whole entry): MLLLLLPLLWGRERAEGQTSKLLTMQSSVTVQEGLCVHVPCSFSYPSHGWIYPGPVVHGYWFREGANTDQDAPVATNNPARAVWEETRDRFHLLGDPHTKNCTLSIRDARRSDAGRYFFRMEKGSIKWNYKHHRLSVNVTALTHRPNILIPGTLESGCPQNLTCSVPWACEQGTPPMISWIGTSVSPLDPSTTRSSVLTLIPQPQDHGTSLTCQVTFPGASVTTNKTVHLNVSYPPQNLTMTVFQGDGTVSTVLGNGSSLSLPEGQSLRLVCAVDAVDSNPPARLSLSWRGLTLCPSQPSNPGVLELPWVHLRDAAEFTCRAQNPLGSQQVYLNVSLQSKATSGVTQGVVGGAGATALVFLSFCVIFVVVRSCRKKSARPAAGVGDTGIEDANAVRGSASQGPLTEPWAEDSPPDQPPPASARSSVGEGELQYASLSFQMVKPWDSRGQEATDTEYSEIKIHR
Chromo domain-containing protein 1 (Saccharomyces cerevisiae (strain ATCC 204508 / S288c) (Baker's yeast)), sequence (P32657 whole entry, the tested form may be a part): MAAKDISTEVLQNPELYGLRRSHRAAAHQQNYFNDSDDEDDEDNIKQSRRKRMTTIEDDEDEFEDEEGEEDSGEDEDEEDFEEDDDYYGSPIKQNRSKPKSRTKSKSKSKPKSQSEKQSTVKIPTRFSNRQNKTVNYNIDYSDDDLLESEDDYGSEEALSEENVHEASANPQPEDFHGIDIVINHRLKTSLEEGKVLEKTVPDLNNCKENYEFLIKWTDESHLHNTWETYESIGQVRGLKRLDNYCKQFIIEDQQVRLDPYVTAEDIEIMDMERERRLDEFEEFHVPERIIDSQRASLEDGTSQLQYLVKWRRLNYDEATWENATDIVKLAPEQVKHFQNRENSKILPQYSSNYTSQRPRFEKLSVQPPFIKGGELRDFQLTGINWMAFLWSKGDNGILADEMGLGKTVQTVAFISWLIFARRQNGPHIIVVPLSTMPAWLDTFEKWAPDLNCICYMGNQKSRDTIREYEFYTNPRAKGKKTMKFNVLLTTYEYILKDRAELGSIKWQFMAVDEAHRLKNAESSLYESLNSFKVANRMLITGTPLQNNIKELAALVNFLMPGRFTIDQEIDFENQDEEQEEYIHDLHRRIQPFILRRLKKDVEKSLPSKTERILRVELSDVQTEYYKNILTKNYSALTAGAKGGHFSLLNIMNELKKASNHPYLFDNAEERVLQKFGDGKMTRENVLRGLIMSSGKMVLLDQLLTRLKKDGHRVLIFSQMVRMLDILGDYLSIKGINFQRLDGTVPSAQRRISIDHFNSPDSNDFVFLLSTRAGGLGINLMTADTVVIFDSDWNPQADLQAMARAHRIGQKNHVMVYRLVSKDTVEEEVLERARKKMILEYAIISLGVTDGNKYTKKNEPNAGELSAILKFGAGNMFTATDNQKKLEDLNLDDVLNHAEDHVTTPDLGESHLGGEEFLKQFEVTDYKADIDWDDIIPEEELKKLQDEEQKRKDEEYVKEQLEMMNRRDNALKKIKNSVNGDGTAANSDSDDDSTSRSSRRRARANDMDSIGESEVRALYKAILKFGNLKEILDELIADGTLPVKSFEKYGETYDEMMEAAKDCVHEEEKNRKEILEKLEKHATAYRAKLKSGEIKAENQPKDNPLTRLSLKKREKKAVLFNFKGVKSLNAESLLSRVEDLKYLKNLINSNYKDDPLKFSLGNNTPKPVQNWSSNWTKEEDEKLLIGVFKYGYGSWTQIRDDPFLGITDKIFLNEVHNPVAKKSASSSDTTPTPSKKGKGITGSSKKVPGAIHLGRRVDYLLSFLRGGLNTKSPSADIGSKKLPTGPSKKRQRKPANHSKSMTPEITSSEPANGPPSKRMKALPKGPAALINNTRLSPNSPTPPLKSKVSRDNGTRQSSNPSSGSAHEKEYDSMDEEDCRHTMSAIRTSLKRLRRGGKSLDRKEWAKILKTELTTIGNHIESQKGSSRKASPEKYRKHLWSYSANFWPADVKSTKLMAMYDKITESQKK
Protein translocase subunit SecA (Escherichia coli (strain K12)), sequence (P10408 whole entry): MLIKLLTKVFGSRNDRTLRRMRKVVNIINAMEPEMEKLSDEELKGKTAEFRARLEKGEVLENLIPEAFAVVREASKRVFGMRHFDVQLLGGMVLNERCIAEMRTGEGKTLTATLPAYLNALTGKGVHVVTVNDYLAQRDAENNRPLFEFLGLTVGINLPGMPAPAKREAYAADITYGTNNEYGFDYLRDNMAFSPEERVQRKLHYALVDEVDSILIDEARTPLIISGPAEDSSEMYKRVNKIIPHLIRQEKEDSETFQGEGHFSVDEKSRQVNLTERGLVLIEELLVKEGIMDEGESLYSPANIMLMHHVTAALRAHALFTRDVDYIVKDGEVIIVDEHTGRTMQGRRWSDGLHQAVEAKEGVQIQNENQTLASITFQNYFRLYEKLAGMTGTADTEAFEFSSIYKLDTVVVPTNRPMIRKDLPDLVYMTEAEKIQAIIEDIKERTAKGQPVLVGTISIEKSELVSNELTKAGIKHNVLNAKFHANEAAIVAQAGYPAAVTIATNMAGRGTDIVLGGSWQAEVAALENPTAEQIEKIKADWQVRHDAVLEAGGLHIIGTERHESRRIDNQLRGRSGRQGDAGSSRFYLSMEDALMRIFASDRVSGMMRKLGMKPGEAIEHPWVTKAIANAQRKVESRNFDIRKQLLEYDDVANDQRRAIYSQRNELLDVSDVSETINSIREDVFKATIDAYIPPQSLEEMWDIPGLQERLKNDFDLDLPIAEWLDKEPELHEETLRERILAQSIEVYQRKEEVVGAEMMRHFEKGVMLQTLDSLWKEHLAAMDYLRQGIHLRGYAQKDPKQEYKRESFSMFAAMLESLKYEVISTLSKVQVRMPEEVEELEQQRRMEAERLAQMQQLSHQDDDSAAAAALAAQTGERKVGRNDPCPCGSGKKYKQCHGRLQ

As to `Cc1nn(CC(C)C)c(N(C)C)c1CNCc1cccc2c1OCO2`, the Percent Effect in experiment [1] is 3.79%; in experiment [2], 13.5%; in experiment [3] it was -13.1%; in [4] it was -3.94%; in experiment [5], -8.02%; in experiment [6], -12%. The Percent Effect in experiment [7] was 16.9%; in [8], 13.9%; in [9] it was 7.39%; in [10], 11.1%; in [11] it was -4.83%.
Take `COCCN(Cc1ccc(F)cc1Cl)C(=O)c1ccncc1`: the Percent Effect is -1.67% in experiment [1]; -1.39% in [2]; -3.11% in experiment [3]; 0.447% in [4]; 0.486% in experiment [5]; -1.32% in experiment [6]. For the same molecule, the Percent Effect in experiment [7] was 5.09%; in [8] it was 0.399%; in experiment [9], -1.05%; in experiment [10], 0%; in experiment [11] it was -1.32%.
For `CCN(CC)c1ccc(C(=O)NCc2cccnc2-n2cncn2)cn1`, the Percent Effect in [1] is -0.491%; in experiment [2] it was 8.11%; in [3], -12.6%; in experiment [4] it was 48.7%; in [5] it was 1.86%; in experiment [6], 18.6%. Besides, the Percent Effect in experiment [7] was 8.84%; in experiment [8], 19.1%; in [9] it was 2.15%; in experiment [10], 11.1%; in experiment [11], -5.91%.
Regarding `CCN(CC1CCOC1)C(=O)c1ccccc1N1CCOCC1` (centres undefined), the Percent Effect was -3.71% in experiment [1]; 23.7% in experiment [2]; -4.13% in experiment [3]; -10.1% in [4]; -3.08% in experiment [5]; 1.8% in experiment [6]. Moreover, the Percent Effect was 4.82% in [7]; 12.3% in [8]; 5.42% in [9]; 11.1% in [10]; -5.45% in experiment [11].
`Cc1nc2ccccc2nc1CN1CCCC1Cn1cncn1` (centres undefined): the Percent Effect was -0.371% in [1]; 20.8% in experiment [2]; -4.59% in experiment [3]; -7.28% in experiment [4]; 3.23% in experiment [5]; 1.9% in [6]. The Percent Effect was 19.5% in experiment [7]; 13.1% in experiment [8]; 16.2% in experiment [9]; 21.2% in experiment [10]; -23.2% in [11].
Turning to `Cc1nccc([C@@H]2C[C@@H]3CCN(S(C)(=O)=O)C[C@H]3O2)n1`, the Percent Effect was -4.82% in experiment [1]; 8.11% in experiment [2]; -5.02% in experiment [3]; 10.6% in experiment [4]; 7.14% in [5]; -0.744% in experiment [6]. In addition, the Percent Effect in [7] is 7.64%; in experiment [8], 6.16%; in experiment [9] it was 8.6%; in [10], 13.6%; in experiment [11], -3.19%.
As for `CCc1nc(NS(=O)(=O)c2cc(C)ccc2F)no1`, the Percent Effect in [1] was -0.155%; in experiment [2], 0%; in experiment [3] it was -9.72%; in experiment [4] it was 8.2%; in experiment [5] it was 6.13%; in experiment [6], 15.1%. For the same molecule, the Percent Effect in [7] was 3.84%; in experiment [8], 1.84%; in experiment [9] it was 2.73%; in experiment [10], 6.17%; in experiment [11] it was -2.85%.
On to `CN(C)CC1CSCCCN1C(=O)c1ccc(=O)[nH]c1` (centres undefined), for which the Percent Effect in experiment [1] is -6.61%; in experiment [2], 2.6%; in experiment [3], 6.1%; in [4] it was 5.73%; in experiment [5] it was -5.82%; in [6], 0.645%. Besides, the Percent Effect was 7.66% in experiment [7]; 0.342% in [8]; -1.06% in experiment [9]; 3.85% in experiment [10]; -3.68% in [11].
In the case of `CCN1CCN(C2CCN(Cc3ncc(C(C)(C)C)o3)CC2)C1=O`, the Percent Effect is -2.95% in [1]; -7.79% in experiment [2]; 6.42% in [3]; 7.85% in [4]; 1.47% in experiment [5]; -1.47% in [6]. The Percent Effect in [7] was 7.2%; in experiment [8], -13.2%; in experiment [9], 6.67%; in [10], 7.06%; in experiment [11] it was -19.1%.
